Assay outcomes as filed in PubChem BioAssay.
VP16 counter – Gal4-VP16 reporter inhibition counter-screen; AID 2546; 310,000 tested, 3.5% active; Potency, µM (titrated, usually from 53.6 µM), most hits filed as inhibitors; Drosophila S2 Gal4-VP16 UAS-luciferase, luminescence, 20 h;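 note: Gal4-VP16 expression switched on by copper sulfate through the metallothionein promoter; nearly all actives have a fitted effect of over 50% in size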
RORg inh – blocks mouse ROR gamma transcriptional activity. P51450. Drosophila S2 Gal4-RORgamma UAS-luciferase reporter, 20 h. Potency, µM (series often up to 53.6 µM), hits mostly inhibitors. 310,000 tested, 5.4% active. AID 2551; note: nearly all actives have a fitted effect of over 60% in size
Target sequence (P51450 whole entry, looked up, the tested form may be a part): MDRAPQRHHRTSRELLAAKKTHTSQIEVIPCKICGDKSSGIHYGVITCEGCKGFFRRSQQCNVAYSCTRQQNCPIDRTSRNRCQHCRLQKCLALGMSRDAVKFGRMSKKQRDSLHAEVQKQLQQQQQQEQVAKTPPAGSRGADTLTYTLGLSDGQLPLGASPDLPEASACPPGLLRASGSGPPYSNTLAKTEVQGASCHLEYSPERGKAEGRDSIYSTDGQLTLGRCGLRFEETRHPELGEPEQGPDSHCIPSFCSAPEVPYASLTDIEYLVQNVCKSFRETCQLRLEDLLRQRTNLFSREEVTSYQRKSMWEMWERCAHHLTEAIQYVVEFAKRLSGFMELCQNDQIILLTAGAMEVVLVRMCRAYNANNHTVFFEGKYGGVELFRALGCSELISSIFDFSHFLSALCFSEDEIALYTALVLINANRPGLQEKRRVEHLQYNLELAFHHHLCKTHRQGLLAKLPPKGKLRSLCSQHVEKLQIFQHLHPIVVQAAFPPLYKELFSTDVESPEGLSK
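Drosophila Schneider cells stably carrying a metallothionein-driven Gal4 DBD–ROR gamma fusion and a UAS-Photinus luciferase reporter were exposed to compound for 1 hr, then induced with copper sulfate (700 uM final) for 20 hr at ambient temperature before luminescence reading.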
Sfp inh – Sfp phosphopantetheinyl transferase inhibition; Biochemical Sfp PPTase activity, qHTS; Potency, µM, actives largely listed as inhibitors; 310,000 tested, 3.5% active;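 note: the enzyme is Sfp with the accession as filed and its product quenches rhodamine fluorescence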
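With Hepes-Na pH 7.6 buffer containing 10 mM MgCl2, Sfp (15 nM) modified BHQ-2-YbbR (12.5 uM) using rhodamine-CoA (5 uM). Two reads 30 minutes apart at 525/598 nm yielded each well's rate.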
PLK1 PBD block – PLK1 (human) polo-box domain binding inhibition. Potency, µM, usual class: inhibitors. AID 720504. Plk1 PBD binding of FITC phosphopeptide, fluorescence polarization. P53350. 360,000 tested, 2.8% active; note: series mostly up to about 57 µM; nearly all actives have a fitted effect of over 65% in size
ALDH1A1 inh – ALDH1A1 (human) enzyme inhibition; AID 1030; Potency, µM (highest dose often 75.3 µM), usual class: inhibitors; Purified ALDH1A1, NADH fluorescence, propionaldehyde substrate; 220,000 tested, 7.3% active; active = well fitted inhibition curve with a large enough effect, not every such curve was filed as active; inconclusive = small, poorly fitted or top-dose-only effect, or another doubt; inactive = no such curve, though single readings can be large or run the other way
Numbers stand for hits; 0 = inactive; ? = inconclusive; - = no result shown; [ ] = another dose, or the depositor's remark. An excerpt weighted towards active compounds, which were near 12% of everything screened. Unless noted, calls come from the whole dose curve; as a rule, active = well fitted curve in the direction sought with a large enough effect; inconclusive = small, poorly fitted or top-dose-only effect, or another doubt; inactive = no such curve, though single readings can be large; an effect the other way counts as inactive or inconclusive.

SMILES | VP16 counter | RORg inh | Sfp inh | PLK1 PBD block | ALDH1A1 inh
O=[N+]([O-])c1ccc(NN=Cc2ccccc2O)nc1 | - | - | - | 0 | -
CC(C)=CCC1=C(O)c2ccccc2C(=O)C1=O | ? | ? | 0 | - | ?
CCCCC(=O)NC(=S)NNC(=O)CC | 0 | 7.9µM | ? | 0 | 22µM
CN1c2c(nc(N)[nH]c2=O)NCC1CNc1ccc(C(=O)NC(CCC(=O)O)C(=O)O)cc1 (stereo not given) | 0 | 0 | 0 | - | -
Cc1ccc(NC(=O)CN(C)C(=O)C(C)N2CCN(Cc3ccccc3C)CC2)cc1 (stereo not given) | - | - | - | 0 | -
O=C(Nc1ccc2nc3n(c(=O)c2c1)CCCCC3)c1c(F)ccc([N+](=O)[O-])c1F | 7.9µM | 0 | 0 | 24µM | -
CC(=O)OCC1O[C@@H](O[C@@H]2C[C@H]3C(C)(C)[C@H](OC(C)=O)CC[C@]3(C)[C@H]3CC[C@]45C[C@]4(CC[C@H]5[C@@H](C)C[C@@H](O)[C@H](O)C(C)(C)O)[C@@]32C)[C@H](O)[C@@H](O)[C@@H]1O (stereo not given in full) | 3.16µM | 0.891µM | ? | - | 0
COc1cc(OC)cc(C2=Cc3ccc(OC)cc3C(CC(C)=O)N2c2ccc(C#CCCO)cc2)c1 (stereo not given) | - | - | - | 0 | -
COC(=O)N1CCC2(CCCN(c3ncccn3)C2)CC1 | 0 | 0 | 0 | - | 0
O=C(CSc1nnnn1C1CCCCC1)NCc1ccc2c(c1)OCO2 | 0 | 0 | 0 | 0 | 14.1µM
CCOC(=O)[C@H]1NN=C(C(=O)OC)[C@@H]1c1ccccc1 | 0 | 0 | 0 | 38µM | 0
CC(C)CCN(C(=O)COc1ccc(C#N)cc1)c1c(N)n(Cc2ccccc2)c(=O)[nH]c1=O | 0 | 0 | 0 | - | 0
Cc1ccc(N2NC(=O)/C(=C\c3cc4c(cc3[N+](=O)[O-])OCO4)C2=O)cc1C | ? | 0 | 0 | 9.5µM | 18µM
CN1CCN(NC(=S)NC(C)(C)CC(C)(C)C)CC1 | 18µM | 6.3µM | 0 | 0 | 0
N/C(=N\C(=S)Nc1ccc2c(c1)OCO2)c1ccccc1 | - | - | - | 0 | -
Cc1ccc(NC(=O)C(=Cc2ccc(C(=O)O)cc2)C(=O)Nc2ccc(C)cc2C)c(C)c1 | ? | 16µM | 0 | 0 | -
Cc1nc(Nc2nc3ccccc3o2)nc2c1CCC2 | 6.31µM | 2.82µM | 0 | 0 | 0
CCC1CN2CCC1CC2[C@@H](NC(=S)Nc1cc(C(F)(F)F)cc(C(F)(F)F)c1)c1cccc2ccc(OC)cc12 (stereo not given in full) | 0 | 0 | ? | - | 0
Cc1ccoc1C(=O)Nc1ccc(CC(=O)O)cc1 | ? | 0.5µM | 0 | 0 | 0
CCc1nnc(NC(=O)c2ncc(Cl)c(Cl)c2Cl)s1 | 3.98µM | 3.16µM | 0 | 0 | -
CC1CC(C)(C)NC(=S)N1CCCC(=O)NCCc1ccc(Cl)cc1 (stereo not given) | ? | 13µM | 0 | 0 | 0
Cc1cc(C)c2c(=O)n(CC(=O)Nc3cccc(Cl)c3C)sc2n1 | 3.2µM | ? | 2.5µM | 2.7µM | -
COc1ccccc1CNC(=O)CC(NS(=O)(=O)c1ccc(C)cc1)c1ccco1 (stereo not given) | 0 | 0 | 0 | 27µM | 0
COc1ccc2c(c1)c(/C=N/Nc1ccc(C(=O)O)cc1)c(C)n2C | ? | ? | 0 | 0 | -
c1cc(-c2nsc(-c3ccncc3)n2)ccn1 | 0 | 0 | 44.7µM | 18.9µM | -
SMILES | VP16 counter | RORg inh | Sfp inh | PLK1 PBD block | ALDH1A1 inh
O=C(/C=C/c1ccc([N+](=O)[O-])cc1)NC1CC2CCC1C2 (stereo not given) | 0 | ? | 0 | 6µM | ?
COc1ccc(/C=C/C(=O)OCC(=O)c2ccc3c(c2)NC(=O)CO3)cc1 | 0 | 0 | 0 | 0 | 0
COc1ccccc1NC(=O)Cn1cnc2c(oc3nc4c(cc32)CCCC4)c1=O | 0 | 0 | 0 | 0 | -
Cc1nc(SCC(=O)Nc2ccccn2)n[nH]1 | 0 | 0 | 0 | 0 | 0
O=C(CNc1ccc(C(F)(F)F)cc1)Nc1cccc(S(=O)(=O)N2CCCCC2)c1 | - | - | - | 0 | -
CCCCCCCCCCOc1cc(OCCCCCCCCCC)cc(N(CC(=O)O)CC(=O)O)c1 | 0 | 0 | 0 | - | -
CCOC(=O)CSc1n[nH]c(NC(=O)NC(C)C)n1 | 0 | 0 | 0 | 0 | 0
COc1ccc(CC(=O)OC(C)C(=O)NC2CCCCC2C)cc1 (stereo not given) | - | - | - | 0 | -
Nc1nc(NCc2c(F)cccc2Cl)nn1-c1ccccc1 | ? | 0 | 0 | 26.7µM | 0
CCCNC(=O)NC1CCCCCCC1 | 0 | 0 | 0 | 0 | ?
COc1cc(N=C2C(=O)N3c4c(cccc42)C(C)=CC3(C)C)cc(OC)c1 | 0 | 0 | 0 | 0 | 0.79µM
Oc1c(C(c2ccccc2)N2CCCCC2)sc2ncnn12 (stereo not given) | 0 | 7.9µM | 0 | 0 | 0
CC1(C)CC(=O)C(C(C2=C(O)CC(C)(C)CC2=O)c2ccc([N+](=O)[O-])cc2)C(=O)C1 (stereo not given) | 0 | 0 | 18µM | 0 | ?
